Bioassay records: PubChem BioAssay, National Center for Advancing Translational Sciences (NCATS)
The list is not random: actives were taken first. Their share in the collection is about 7.5%.
B2AR arrestin: recruits beta-arrestin to the human beta2-adrenergic receptor | beta-arrestin recruitment to beta2AR, cell-based reporter | Potency, µM (titrated, usually from 46.1 µM), inactives show at the highest dose activation, hits mostly activators | 330,000 tested, 0.02% active | AID 492947;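 note: potency is the fitted concentration of half-maximal effect; 0% = DMSO controls and full agonism = EC100 isoproterenol or metaproterenol; nearly all actives have a fitted effect of over 65% in size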
TSHR antag: antagonists of human thyroid stimulating hormone receptor; activity change, negative = inhibition, % at 11.5 µM; 330,000 tested, 0.2% active; P16473; TSHR-expressing cells, TSH-stimulated cAMP HTRF, 2 h; hits give low values; AID 504810;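 active = activity change below a set negative limit, meaning inhibition stronger than a set level, cut at about -70% in these data; inconclusive = activity change between two set negative limits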
Target sequence (P16473 whole entry, looked up): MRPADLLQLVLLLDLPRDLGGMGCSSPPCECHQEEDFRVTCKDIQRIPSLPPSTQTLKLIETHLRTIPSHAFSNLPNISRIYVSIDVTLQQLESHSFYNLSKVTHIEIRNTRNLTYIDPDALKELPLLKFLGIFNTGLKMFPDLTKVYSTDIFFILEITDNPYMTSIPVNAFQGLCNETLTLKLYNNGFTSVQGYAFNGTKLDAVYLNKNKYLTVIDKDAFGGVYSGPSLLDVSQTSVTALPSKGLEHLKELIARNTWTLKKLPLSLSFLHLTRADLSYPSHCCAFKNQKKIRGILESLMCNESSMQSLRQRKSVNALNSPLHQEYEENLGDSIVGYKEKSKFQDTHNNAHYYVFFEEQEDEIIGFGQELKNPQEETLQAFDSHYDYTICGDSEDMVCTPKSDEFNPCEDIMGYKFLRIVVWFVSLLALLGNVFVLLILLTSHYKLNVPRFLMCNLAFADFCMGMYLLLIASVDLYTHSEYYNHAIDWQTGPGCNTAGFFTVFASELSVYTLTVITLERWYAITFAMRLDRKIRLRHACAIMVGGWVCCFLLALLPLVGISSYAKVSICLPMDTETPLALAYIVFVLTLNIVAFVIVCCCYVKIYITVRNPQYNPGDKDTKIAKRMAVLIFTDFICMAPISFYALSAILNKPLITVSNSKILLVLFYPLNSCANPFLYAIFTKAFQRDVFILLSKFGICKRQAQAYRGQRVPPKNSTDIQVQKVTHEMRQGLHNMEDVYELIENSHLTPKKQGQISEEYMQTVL
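Read-out is FRET at 665 nm (cryptate excitation 337 nm) from a cryptate-tagged anti-cAMP antibody, competed by cell cAMP against cAMP-d2. Compounds are tested on freshly harvested TSHR cells challenged with 4nM TSH (EC80) for 2 hours at 37 deg C.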
ELG1 DNA repair: blocks ELG1-dependent DNA repair in HEK293T cells; 330,000 tested, 2.3% active; HEK293T ELG1-luciferase reporter, luminescence, 16 h; DNA damage induced by 5-fluorouridine; Potency, µM (titrated, usually from 46.1 µM), without a hit: top-dose activity change, negative = inhibition, actives largely listed as inhibitors; note: potency is the fitted concentration of half-maximal effect; nearly all actives have a fitted effect of over 55% in size
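In this reporter screen, reduction of luminescence relative to DMSO vehicle indicated activity. Compounds and 5-fluorouridine were added together to 2,000 cells per well, incubated for 16 hr at 37 °C, then developed with ONE-Glo.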
RORgamma inh: inhibitors of mouse ROR gamma transcriptional activity; Drosophila S2 Gal4-RORgamma UAS-luciferase reporter, 20 h; 310,000 tested, 5.4% active; P51450; AID 2551; Potency, µM (top dose mostly 53.6 µM), without a hit: at the top dose activity change, negative = inhibition, most hits filed as inhibitors; note: potency is the fitted concentration of half-maximal effect; nearly all actives have a fitted effect of over 60% in size
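Using a luciferase readout, inhibitors were identified by reduced reporter activity in Drosophila cells coexpressing a copper-inducible Gal4–ROR gamma fusion and UAS-driven Photinus luciferase, incubated 20 hr after 700 uM copper sulfate.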
VP16 counter: inhibits Gal4-VP16 luciferase reporter, ROR gamma counter-screen. Drosophila S2 Gal4-VP16 UAS-luciferase, luminescence, 20 h. Potency, µM (doses to about 53.6 µM), without a hit: top-dose activity, negative = inhibition, actives largely listed as inhibitors. 310,000 tested, 3.5% active;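 note: Gal4-VP16 expression switched on by copper sulfate through the metallothionein promoter; potency is the fitted concentration of half-maximal effect; nearly all actives have a fitted effect of over 50% in size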
Numbers without * were called inactive; ? = inconclusive; · = no result shown; [ ] = dose if it differs, or a comment. Unless noted, calls come from the whole dose curve; as a rule, active = well fitted curve in the direction sought with a large enough effect; inconclusive = small, poorly fitted or top-dose-only effect, or another doubt; inactive = no such curve, though single readings can be large; an effect the other way counts as inactive or inconclusive. Unless noted, % is set by controls: 0 for no effect and ±100 for the full control effect.

SMILES | B2AR arrestin | TSHR antag | ELG1 DNA repair | RORgamma inh | VP16 counter
COc1ccc(/C=N/Nc2cc(N3CCCC3)nc(N3CCCC3)n2)cc1 | -1% | -1 | ? | 13µM* | -5%
O=C(c1ccncc1)N1CCC2(CCCN(c3ccccc3)C2)CC1 | · | · | · | 0% | 3%
COc1cc(C(=O)N(C)CCOc2ccccc2)ccc1OCC(=O)Nc1cccc(C(F)(F)F)c1 | 0% | -5 | ? | · | ·
Cc1ccc(C=NNC(=O)c2cc(-c3cccnc3)nc3ccccc23)o1 | -1% | 9 | 3% | · | ·
CCOc1ccc(C(=O)Nc2cnn(Cc3ccc(Cl)c(Cl)c3)c2)cc1 | 0% | -27 | -11% | 35% | -5%
Brc1cccc(/C=N/Nc2nc(N3CCCCC3)nc(N3CCCCC3)n2)c1 | 0% | 2 | 10% | -5% | 0%
CC[C@H](C)[C@@H](CN[C@H](CCCCNC)CNC)NCC1CCCC1 | 1% | -4 | 16% | -7% | -3%
CC1CC(C)(C)NC(=S)N1CC(=O)NCc1ccccc1Cl (centres undefined) | -1% | -13 | 0% | ? | ?
CCCCOC(=O)c1ccc(NC(=S)NC(=O)c2ccco2)cc1 | -1% | -1 | 15% | 11µM* | ?
O=C(NC1=NCCS1)c1ccccc1Cl | 0% | -4 | 15% | -1% | 2%
Cc1ccc(CN(C(=O)Cn2nnc3ccccc32)C(C(=O)NCc2ccco2)c2ccc(C)o2)cc1 (centres undefined) | 0% | -13 | 23µM* | 22% | -16%
O=C(Nc1ccc2[nH]c(=S)sc2c1)c1ccccc1 | -1% | -2 | ? | -23% | 10%
COc1cc(C2NC(=O)C(C#N)=C(Nc3cccc(C)c3)S2)ccc1O (centres undefined) | -1% | -7 | 7% | -40% | ?
NC(=O)c1ccsc1NC(=O)c1nc(-c2ccccc2)n(-c2ccccc2)n1 | 2% | -3 | 18µM* | -8% | -2%
Cc1ccc(Cl)cc1NC(=S)N(Cc1cccs1)C1CCCC1 | 0% | 0 | -1% | 18µM* | ?
C=C[C@@]1(C)CC(=O)[C@]2(O)[C@@]3(C)[C@H](O)CCC(C)(C)[C@@H]3[C@H](O)[C@H](OC(C)=O)[C@@]2(C)O1 | · | · | · | 3% | -4%
NC(Cc1ccc(O)c(O)c1)C(=O)O (centres undefined) | · | · | · | -37% | -11%
COC(=O)Nc1ccc(S(=O)(=O)N2CCCc3cccc(O)c32)cc1 | 0% | 3 | 18µM* | -3% | 6%
COCC1CCN(C(=O)c2cc(COc3ccc4ncccc4c3)on2)CC1 | 0% | -26 | ? | ? | 6.3µM*
COc1ccc(-c2nnc(NC(=O)CSc3ccccc3)s2)cc1OC | 0% | 19 | 24% | ? | 22µM*
COc1ccc(-c2cc(C(=O)Nc3c(C)n(C)n(-c4ccccc4)c3=O)c3ccccc3n2)c(OC)c1 | 0% | -16 | 10µM* | -11% | -9%
CCc1nnc(NC(=O)c2ccncc2)s1 | 0% | -3 | ? | 4% | 20%
C/C(=N\NC(=O)c1cccc(N/N=C(\C)c2cc(O)ccc2O)c1)c1cc(O)ccc1O | 0% | 1 | 16µM* | 6.3µM* | ?
CNC(=S)N/N=C(\C)c1ccc(C)c(C)c1 | -1% | 1 | ? | 1.8µM* | 5µM*
CC(=O)N1CCC(N(CCN2CCOCC2)C(=S)Nc2ccc(C)cc2)CC1 | 0% | 8 | 13% | -1% | 7%
SMILES | B2AR arrestin | TSHR antag | ELG1 DNA repair | RORgamma inh | VP16 counter
Cc1cc(C(=O)NC2CCCc3c2cnn3-c2ccccc2F)nc(C)n1 (centres undefined) | 0% | 9 | 13µM* | -1% | -9%
C=C(C)C(=O)OC | · | · | · | -8% | -7%
S=C(NCc1ccc(Cl)c(Cl)c1)NCc1ccco1 | -1% | -7 | -4% | ? | ?
Cc1ccc(C)c(N2CCN(C(=O)c3ccc(Cn4c(=S)[nH]c5ccc(N6CCOCC6)cc5c4=O)cc3)CC2)c1 | 0% | -5 | 21% | 2.8µM* | -5%
COc1ccc(OC(=O)c2cc3ccccc3o2)cc1 | 0% | 13 | 0% | 1% | -2%
CCOC(=O)C1=C(N)N2C(=O)C(C)SC2=C(C(=O)OCC)C1c1ccccc1 (centres undefined) | -1% | -15 | 4% | ? | 13µM*
CCc1cc(C(=O)N/N=C/c2ccc(OC)cc2)c2ccccc2n1 | 0% | -4 | ? | 6% | -8%
Cn1c(=O)c2c(nc(Br)n2Cc2ccccc2Cl)n(C)c1=O | 1% | 0 | -7% | -3% | 0%
N=c1n(CC(=O)c2cccs2)c2ccccc2n1Cc1ccccc1 | -1% | 7 | 7.3µM* | -10% | -23%
CCCOc1ccc(CC(=O)NCc2ccco2)cc1OC | 0% | 3 | -1% | 11µM* | 5%
O=C(Cc1ccccc1)NCC(=O)N/N=C/c1ccc(Cl)cc1 | -1% | 1 | 13% | 0% | -13%
COc1ccc2nc(NC(=O)c3ccc(F)cc3)sc2c1 | -1% | -14 | ? | 11µM* | -6%
COc1ccc(N2CCN(C(=O)CSc3nnnn3-c3ccc4c(c3)OCCO4)CC2)cc1 | 0% | -16 | 23µM* | ? | ?
COc1ccccc1N(C(=O)CCl)c1cn(C(C)=O)c2ccccc12 | -1% | 1 | 12µM* | ? | -8%
O=C(COc1cccc2ccccc12)N1CCN(c2ccccc2)CC1 | 0% | 21 | 8.2µM* | ? | 0%
CC(=O)Nc1cccc(NC(C)=O)n1 | 0% | 2 | -3% | 0% | 0%
CCCCCNCCCCC | · | · | · | -23% | 1%
CCn1cc(/C=C(\NC(=O)c2ccccc2F)C(=O)NCCN2CCOCC2)c2ccccc21 | 0% | -8 | 2% | 0% | 15%
CCCCOc1ccc(S(=O)(=O)Nc2cccnc2)cc1 | 3% | -26 | -1% | -31% | 11µM*
COc1ccc(-c2c(C)nn3c(N4CCCCCC4)cc(C)nc23)cc1OC | 3% | -12 | 12µM* | ? | -16%
COc1ccc(C2=NN(c3nc(-c4ccc(CNC(C)=O)cc4)cs3)C(c3ccco3)C2)cc1 (centres undefined) | 0% | -15 | 6% | -14% | -7%
COc1ccc(/C=C/c2nc(N)nc(-c3ccccc3O)n2)cc1OC | -1% | -26 | 21µM* | ? | ?
O=[N+]([O-])c1ccc(Cc2nnc(-c3ccc(F)cc3)o2)cc1 | 0% | -2 | ? | -22% | -15%[10 µM]
Cc1c(Cl)cccc1NC(=S)NNS(=O)(=O)c1ccc([N+](=O)[O-])cc1 | 0% | 29 | -20% | 4.5µM* | 7.1µM*
CC(C)OC(=O)CC1C(=O)NCCN1C(=S)NC(=O)c1ccc(F)cc1 (centres undefined) | 0% | 12 | 6% | 3.2µM* | 8.9µM*
O=C(O)c1ccc(/C=N/NC(=O)C(O)(c2ccccc2)c2ccccc2)cc1 | 0% | -10 | 11% | · | ·
